SARS PLP yeast: qHTS of Yeast-based Assay for SARS-CoV PLP; S. cerevisiae expressing SARS-CoV PLpro, growth rescue; Potency, µM (top dose mostly 32.9 µM), without a hit: at the top dose activity, positive = growth rescue, actives largely listed as activators; 0.19% of 330,000 active; AID 485353, 2010; calls by dose curve; note: potency is the fitted concentration of half-maximal effect; 0% is about no effect; nearly all actives have a fitted effect of over 55% in size
Shiga inhibitor: A qHTS for Small Molecule Inhibitors of Shiga Toxin. 9.2% of 290,000 active. AID 2315, 2010. inhibition, % at 38.7 µM. Vero cells, Shiga toxin protein synthesis inhibition reporter; in the data active = inhibition mostly above about 28%, no sharp cut-off; inactive = mostly below about 43%; note: 0% is about no effect
AMA1-RON2 inh: qHTS for Inhibitors of AMA1-RON; Towards Development of Antimalarial Drug Lead: Primary Screen; Potency, µM (top dose mostly 58.2 µM), inactives show at the highest dose activity change, negative = inhibition, hits mostly inhibitors; 0.2% of 360,000 active; AlphaScreen AMA1-biotinylated RON2 peptide binding;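 note: potency is the fitted concentration of half-maximal effect; 0% = vehicle wells and -100% = peptide control; nearly all actives have a fitted effect of over 45% in size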
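AMA1 (3D7) with his tag at 25 nM final met compounds first, then biotinylated RON2 peptide at 25 nM; detection used donor plus acceptor beads, 10 µg/mL apiece, read by AlphaScreen after 30 min at room temperature.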
AmpC no deterg: qHTS Inhibitors of AmpC Beta-Lactamase (assay without detergent) | AmpC nitrocefin hydrolysis, absorbance 480 nm, 0.0001% Triton | Potency, µM (highest dose often 57.1 µM), for the others: at the top dose activity change, negative = inhibition, hits mostly inhibitors | 0.52% of 330,000 active | AID 485341, 2010;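 note: potency is the fitted concentration of half-maximal effect; plate controls were no compound for no effect and no enzyme for full effect; nearly all actives have a fitted effect of over 20% in size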
Target sequence (P00811 whole entry, looked up): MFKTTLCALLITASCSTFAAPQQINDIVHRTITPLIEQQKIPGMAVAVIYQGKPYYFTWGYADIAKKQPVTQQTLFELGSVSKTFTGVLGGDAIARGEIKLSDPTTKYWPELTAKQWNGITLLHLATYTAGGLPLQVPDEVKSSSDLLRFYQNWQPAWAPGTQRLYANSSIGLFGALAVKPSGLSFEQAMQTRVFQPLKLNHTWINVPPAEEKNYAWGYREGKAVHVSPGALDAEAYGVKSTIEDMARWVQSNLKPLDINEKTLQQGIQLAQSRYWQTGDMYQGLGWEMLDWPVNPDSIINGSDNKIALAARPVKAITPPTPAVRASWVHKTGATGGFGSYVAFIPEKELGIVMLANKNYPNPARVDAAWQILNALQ
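20 mM phosphate pH 7.0 + 0.01% (detergent screen) or 0.0001% Triton X-100; 5.3 nM AmpC reagent; cpd preinc 15 min RT; nitrocefin (800 uM stock) to start; A480 q20 s × 4 min; Activity was normalised to no-enzyme and no-compound control wells.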
Cycloheximide cs: Cycloheximide Counterscreen for Small Molecule Inhibitors of Shiga Toxin. cell reporter, cycloheximide protein synthesis inhibition counterscreen. max response, %. 12% of 300,000 active; in the data active = max response mostly above about 13%, no sharp cut-off; inactive = mostly below about 14%; note: read at 38.3 µM for the half of the compounds with a filed dose; 0% is about no effect
AmpC inh detg: qHTS Inhibitors of AmpC Beta-Lactamase (assay with detergent); AmpC hydrolysis of nitrocefin, absorbance 480 nm, 0.01% Triton; Potency, µM (highest dose often 114 µM), inactives show at the highest dose activity change, negative = inhibition, usual class: inhibitors; AID 485294, 2010; P00811; 0.041% of 370,000 active;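 note: potency is the fitted concentration of half-maximal effect; 0% = no-compound wells and -100% = no-enzyme wells; nearly all actives have a fitted effect of over 25% in size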
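AmpC (5.3 nM in the dispensed reagent) in 20 mM phosphate pH 7.0 with 0.01% (detergent screen) or 0.0001% Triton X-100 was preincubated with compounds for 15 min at room temperature. Nitrocefin was then added from an 800 uM solution, and hydrolysis was followed at 480 nm.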
* = called active by the depositor; ? = inconclusive; · = no result given; ! = not active in a repeat; [ ] = remark or other dose. Shown is part of a subset that was picked to be rich in hits. Unless noted, calls come from the whole dose curve; as a rule, active = well fitted curve in the direction sought with a large enough effect; inconclusive = small, poorly fitted or top-dose-only effect, or another doubt; inactive = no such curve, though single readings can be large; an effect the other way counts as inactive or inconclusive.

SMILES	SARS PLP yeast	Shiga inhibitor	AMA1-RON2 inh	AmpC no deterg	Cycloheximide cs	AmpC inh detg
Fc1cccc(-n2ncc(-c3nnnn3-c3ccccc3)c2C(F)(F)F)c1	13.4%	7.2	-3.6%	-3.7%	2.5	?
COc1cc(-c2oc3cc(O)cc(O)c3c(=O)c2O)ccc1O	·	48.7*	·	·	48.4*!	·
O=C1c2ccccc2C(=O)N1OS(=O)(=O)c1ccc(F)cc1	-19.5%	5.0	-8.3%	-29.0%	10.6	44.7µM*
COc1ccc(-c2[nH]ncc2CN2CCN(C(=O)c3cccs3)CC2)c(F)c1	0.6%	-11.2	1.8%	4.3%	-0.7	3.8%
Cc1c(C(=O)O)cccc1-n1c(C)cc(/C=N/Nc2ccc([N+](=O)[O-])cn2)c1C	-0.3%	71.5*	74.1%	-23.5%	31.7*	-4.7%
O=C(CSc1nc2ccccc2c(=O)n1-c1ccc(SC(F)F)cc1)Nc1ccc(N2CCOCC2)cc1	-0.1%	-2.0	?	-1.2%	9.9	-9.3%
Cc1ccsc1/C=N/NC(=O)c1nnn(-c2nonc2N)c1C	-1.2%	19.8	9.1%	-0.7%	11.6*	0.0%
O=c1[nH][nH]c(=O)c2c(NS(=O)(=O)c3ccccc3)cccc12	1.1%	62.4*	-6.5%	-27.8%	35.6*	-8.1%
COc1ccc(/C=C/C(=O)OCCNC(=O)c2ccncc2)cc1OC	-2.4%	11.9	13.7%	-17.3%	0.2	1.1%
Oc1ccc(N=Nc2ccccc2)o1	-11.8%	42.1*	-0.5%	-13.8%	30.1*	-4.6%
Cc1oc(-c2ccccc2)nc1CNC(=O)Nc1ccccc1	·	·	·	·	·	2.1%
Cc1ccccc1-c1nc2sc(-c3ccccc3)cc2c(=O)o1	1.8%	19.4	4.0%	-16.5%	2.0	0.5%
Cc1ccc(-c2noc(CSc3nc(N)cc(N)n3)n2)cc1	-6.8%	87.3*	-7.1%	-12.4%	52.7*	-5.3%
CCc1nnc(NC(=O)CSc2ccc(Cl)cc2)s1	?	2.5	14.9%	-30.1%	-0.3	0.1%
CCc1ccc2nc(NC(=O)CSCc3c(C)noc3C)sc2c1	5.4%	68.3*	-2.1%	-9.4%	20.6*	-8.9%
CN(C(=O)COC(=O)CSc1ccc([N+](=O)[O-])cc1)c1ccccc1	-3.7%	·	?	-26.6%	·	-5.9%
Cc1ccc(N2C(=O)C(Cl)=C(N3CCCCCC3)C2=O)cc1	-2.5%	44.1	31.1%	-37.0%	26.8*	-8.0%
CCOc1ccc(/C=N/NC(=O)c2ccc3nc[nH]c3c2)cc1OC	·	·	-5.5%	·	·	·
COc1ccc(C(=O)N/N=C(/C)c2cccc(NC(=O)c3ccncc3)c2)cc1OC	-1.0%	2.4	31.2%	-9.2%	3.0	-11.1%
CC1CN(CN2C(=O)c3ccccc3C2=O)CC(C)O1 (configuration not stated)	-0.1%	-5.7	-4.8%	5.62µM*	2.2	9.7%
Cc1cc(NC(=S)Nc2ccc(C)c(Cl)c2)n[nH]1	-4.3%	133.3*	56.3%	-21.3%	67.8*	-1.7%
Cn1ncc(Cl)c1C(=O)Nc1ccncc1	15.6%	-3.4	-15.4%	-15.2%	-1.1	-12.6%
Cn1c(=O)c2ncn(CC(=O)Nc3cccc(-c4nc5ccccc5s4)c3)c2n(C)c1=O	1.6%	118.0*	8.7%	24.8%	53.5*	2.1%
Cc1ccc(SCCCCN2CCOCC2)cc1	-8.2%	16.9	12.2%	22.7%	6.9*	-14.7%
O=C(NCCOc1ccc(Cl)cc1)C(=O)NCC1CCCO1 (configuration not stated)	-0.7%	-11.4	4.7%	-0.1%	0.7	-3.0%
CN(CC(=O)N1CCCCC1)S(=O)(=O)c1ccc(Cl)cc1	-0.8%	24.1	-2.1%	2.8%[2.29 µM]	15.4	?

Compound activity: PubChem, National Center for Advancing Translational Sciences (NCATS)
